From PubChem BioAssay
Most compounds without a hit are left out; they make up all but 6.5% or so of the library.
Autofluor 339: intrinsic fluorescence of library compounds, ex339/em460 – biochemical, MLSMR library, data from DPM-DC assay, artefact control, profiling panel | hit rate 5.5% among 65,000 | fluorescence fold increase at 10 µM | compound autofluorescence, ex339/em460 nm, NADH buffer; hits give high values; 1 = no-compound wells, NADH background;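 active = at 10 µM, mean starting fluorescence two-fold or more over control wells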;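 note: signal is the first read of a kinetic run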
MK inhibit: inhibitors of Streptococcus pneumoniae mevalonate kinase; hit rate 0.48% among 65,000; AID 555; purified MK, PK/LDH-coupled NADH absorbance 340 nm; inhibition, % at 10 µM;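 active = ranked among the strongest by inhibition in the single 10 µM screen, a fixed top-ranked set picked for dose follow-up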
Spn DPM-DC inh: S. pneumoniae DPM-DC inhibition. purified DPM-DC, PK/LDH coupled NADH fluorescence. calls only at 10 µM. hit rate 0.49% among 65,000. AID 556;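 active = the 320 compounds with the highest percent inhibition in the single-dose primary screen, excluding strongly autofluorescent ones, cut at about 32% in these data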;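 note: kinetic rate of NADH fluorescence loss reporting ADP formed by the decarboxylase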
Spn PMK inh: inhibitors of Streptococcus pneumoniae phosphomevalonate kinase. purified PMK, PK/LDH-coupled NADH absorbance 340 nm. inhibition, % at 10 µM. hit rate 0.49% among 65,000. AID 539;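 active = top-ranked compounds by inhibition in the single 10 µM screen, taking a fixed number of the strongest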
NADH coupling: inhibitors of enzymes used to reach an NAD/NADH endpoint; coupled PK/LDH NADH assays, four targets; IC50, µM (highest dose often 10 µM); hit rate 0.02% among 65,000; AID 774;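 active = single-dose screening hits from any of four coupled enzyme assays that gave an IC50 when retested across doses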;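 note: the DPM-DC format reads NADH fluorescence rather than 340 nm absorbance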
Abs 340nm: compounds absorbing at 340 nm | fold change at 10 µM | compound absorbance at 340 nm, fold over control | 65,000 tested, under 10 active;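 active = at 10 µM dose, initial 340 nm absorbance at least 2 fold that of control wells; inactive = change under 2 fold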;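 note: initial absorbance extrapolated from kinetic A340 decline of NADH oxidation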
Of the large screens only hits and unclear results are named; the others gave an inactive call.

C=CCNc1nc(N2CCCC2)nc2ccccc12	Autofluor 339 2.7, Spn DPM-DC inh active
COC(=O)C1=CN(C)C=C(C(=O)OC)C1c1ccccc1Cl	Autofluor 339 3.85 (not shown: Spn DPM-DC inh)
CCC(CC)C(=O)Nc1nnc(-c2cccs2)s1	Autofluor 339 2.6
Cc1ccc(C)c(C(C)NC(=O)C2C3CCC(O3)C2C(=O)O)c1 (centres undefined)	none
CCCCCn1c(-c2ccco2)nc2nc3ccccc3nc21	Autofluor 339 3.9 (not shown: Spn DPM-DC inh)
COc1cc(-c2nnc(SCC#CCO)o2)cc(OC)c1OC	none
COc1ccc(CN2CCCC(C(=O)N3CCCC3)C2)cc1 (centres undefined)	none
Cc1ccc(-c2cc(C(=O)Nc3cccnc3)c3ccccc3n2)o1	Autofluor 339 2.2 (not shown: Spn DPM-DC inh)
O=C(Cc1cn2ccsc2n1)OCc1nc2ccccc2s1	Spn PMK inh 25.0
CC1(C)Cc2c(C#N)c(N3CCN(C(=O)c4ccccc4)CC3)nc(-c3ccco3)c2CS1	none
CC(C)CCn1c(CN2CCN(c3cccc(Cl)c3)CC2)nc2c1c(=O)n(C)c(=O)n2C	none
CCn1c(CNc2ccc(F)cc2)nnc1SCC(=O)Nc1ccc(OC)cc1OC	none
CC(=O)Nc1ccc2oc(-c3cc(F)c(F)cc3Cl)nc2c1	Autofluor 339 3.8 (not shown: Spn DPM-DC inh)
CC(C)(C)n1nnnc1C(c1cc2cc3c(cc2[nH]c1=O)OCO3)N1CCN(c2ccccc2)CC1 (centres undefined)	Autofluor 339 3.04, Spn DPM-DC inh active
O=C(Nc1cccc(O)c1)c1cc(S(=O)(=O)N2CCCC2)ccc1Cl	none
O=C(C1CCN(S(=O)(=O)N2CCC3(CC2)OCCO3)CC1)N1CCc2ccccc2C1	none
CCOc1ccc(N(CC(=O)Nc2ccc(F)c(F)c2)S(=O)(=O)c2c(C)noc2C)cc1	Spn DPM-DC inh active
Nc1c(C(=O)NCCN2CCOCC2)c2nc3ccccc3nc2n1-c1ccccc1	Autofluor 339 3.9 (not shown: Spn DPM-DC inh)
Cc1ccc(C(C)C)c(OCCNc2nc3c(c(=O)n(C)c(=O)n3C)n2C)c1	none
Cc1cc(Nc2cccc(C)c2C)n2nc(C)nc2n1	none
O=C(C1CCN(Cc2ccc(OCc3ccccc3)cc2)CC1)N1CCCC1	MK inhibit 59, Spn PMK inh 34
ON1C2CCCCC2N(O)C1c1c(F)c(F)c(F)c(F)c1F (centres undefined)	none
OC(CN1CCN(c2cccc(C(F)(F)F)c2)CC1)c1c[nH]c2ccccc12 (centres undefined)	none
CC1(C)Cc2c(C#N)c(N3CCOCC3)nc(-c3ccccc3)c2CO1	Autofluor 339 2.2 (not shown: Spn DPM-DC inh)
O=C(c1ccco1)N1CCN(C(=O)c2cc3c(s2)-c2ccccc2OC3)CC1	Autofluor 339 2.43 (not shown: Spn DPM-DC inh)
O=C(Nc1ccccc1F)N(CCCN1CCOCC1)Cc1cc2cc3c(cc2[nH]c1=O)OCCO3	Autofluor 339 3.8
COc1cccc(C(=O)Nc2ccc(-c3nc4ccccc4o3)c(O)c2)c1	Autofluor 339 2.1 (not shown: Spn DPM-DC inh)
COc1ccc(-c2nc3n(n2)C(c2ccccc2Cl)C(C(N)=O)=C(C)N3)cc1 (centres undefined)	none
Cc1cc(=O)oc2c(CN3CCN(C)CC3)c(O)c(Cl)cc12	Autofluor 339 2.5 (not shown: Spn DPM-DC inh)
COc1ccc(CNc2oc(COc3ccc(Cl)cc3)nc2C#N)cc1	none
Cc1cccc(-c2c3c(=O)n(C)c(=O)n(C)c3cn2-c2ccccc2O)c1	Autofluor 339 2.6
CCOc1ccc2[nH]c(=O)c(CN(Cc3cccs3)Cc3nnnn3C(C)(C)C)cc2c1	Autofluor 339 2.4
COc1cc(-c2nc(S(=O)(=O)c3ccc(C)cc3)c(N(C)C)o2)cc(OC)c1OC	none
CCCOc1ccccc1C1NC(=O)NC(C)=C1C(=O)OCCOCC (centres undefined)	none
CC1CCN(c2oc(-c3cccc4ccccc34)nc2C#N)CC1	Autofluor 339 2.97 (not shown: Spn DPM-DC inh)
O=C(C1CCC(=O)N1C1CCCCC1)N1CCN(c2ccc(F)cc2)CC1 (centres undefined)	none
CCOC(=O)c1cnn2c(C)cc(-c3ccc(F)cc3)nc12	Autofluor 339 2.2 (not shown: Spn DPM-DC inh)
COCCN(CCOC)Cc1c(O)ccc2c3c(c(=O)oc12)CCC3	Autofluor 339 2 (not shown: Spn DPM-DC inh)
CCOC(=O)c1c(C)oc2ccc(O)c(CN(C)C)c12	none
CCn1c(SCc2nc3cc(OC)c(OC)cc3c(=O)[nH]2)nnc1-c1ccncc1	none
CCc1cc(-c2n[nH]c(C)c2-c2nc3ccccc3n2C)c(O)c(CN2CCN(C)CC2)c1O	none
Cc1cc(-c2ccco2)n2c(nc3ccccc32)c1C#N	none
CCOC(=O)N1CCN(c2ncnc3c2[nH]c2ccc(OC)cc23)CC1	Autofluor 339 2.5 (not shown: Spn DPM-DC inh)
CCN1CC=C2C(C#N)=C(N)C(C#N)(C#N)C(c3cc(Cl)ccc3Cl)C2C1 (centres undefined)	Autofluor 339 2.9
Cc1cc(OCC(=O)NCCO)ccc1Cl	none
Cc1nnc2sc(-c3ccc(NC(=O)c4ccc(-c5ccc(Br)cc5)o4)cc3)nn12	Autofluor 339 3.7 (not shown: Spn DPM-DC inh)
Cc1c2c(n3c(nc4ccccc43)c1C#N)N(Cc1cccnc1)CC2	Autofluor 339 5 (not shown: Spn DPM-DC inh)
COC(=O)c1[nH]c2cc(OC)ccc2c1NC(=O)CCN1CCCCC1	none
Cc1cc(Nc2cccc(F)c2)nc(-c2ccccc2O)n1	none
COc1ccc(NC(=O)c2cc3cc(OC)ccc3oc2=N)cc1	none
CCOC(=O)N1CCN(c2c(NCC3CCN(Cc4cccc(C)c4)CC3)c(=O)c2=O)CC1	none
Cc1c2c(n3c(nc4ccccc43)c1C#N)N(Cc1ccccn1)CC2	Autofluor 339 4.9 (not shown: Spn DPM-DC inh)
Cc1oc(C(=O)O)cc1COc1ccc2c3c(c(=O)oc2c1C)CCCC3	Autofluor 339 2.2 (not shown: Spn DPM-DC inh)
COc1ccc(C)cc1-n1nnnc1SCc1cc(=O)n2cc(C)ccc2n1	Autofluor 339 2.1
CCOc1ccc(C(=O)O)cc1OC	Spn DPM-DC inh active
COc1ccc2cc(CN(CC3COCCO3)S(=O)(=O)c3ccccc3)c(=O)[nH]c2c1 (centres undefined)	none
CCOc1ccc2nc(NCCNC(=O)C3CC3)c(C)cc2c1	Autofluor 339 3.8 (not shown: Spn DPM-DC inh)
O=C1CC(c2ccccc2)Cc2nc(N3CCc4ccccc43)ncc21 (centres undefined)	Autofluor 339 3 (not shown: Spn DPM-DC inh)
CC(C)Oc1ccc(NC(=O)c2ccncc2)cc1	none
CS(=O)(=O)N(CC(=O)NCCC1=CCCCC1)C1CCCCC1	none
CCOC(=O)c1ccc2[nH]c(C)c(CCC(C)=O)c(=O)c2c1	Autofluor 339 2.1 (not shown: Spn DPM-DC inh)
O=c1oc2ccccc2c(O)c1CN1CCCCC1	none (no result: MK inhibit)
N#Cc1nc(-c2cccs2)oc1NCCN1CCOCC1	Autofluor 339 2.4 (not shown: Spn DPM-DC inh)
CCCCOc1ccc(C(=O)OC(C)CN(C)C)cc1 (centres undefined)	Autofluor 339 5 (not shown: Spn DPM-DC inh)
CC(C)Cc1nc(N2CCN(C(=O)Cc3ccccc3)CC2)c(C#N)c2c1COC(C)(C)C2	none
CC1=CC(C)(C)N=C(Nc2ccc(C)cc2)S1	none
CC(C)CN(CC(C)C)C(=O)CS(=O)(=O)Cc1ccccc1	none
CC1(C)Cc2nc(NCCCO)c(C#N)cc2CO1	Autofluor 339 2.4 (not shown: Spn DPM-DC inh)
